Data taken from PubChem BioAssay (Tox21).
Values without a mark were called inactive. Records with an inconclusive call do not appear. The source made the active and inactive calls. Calls come from the whole dose curve; as a rule, active = well fitted curve in the direction sought with a large enough effect in the repeat runs; inconclusive = weak or mixed curves; inactive = no such curve, though single readings can be large; an effect the other way counts as inactive or inconclusive.

Experiments:
[1] = A CellTox Green Cytotoxicity Assay to monitor cytotoxicity in HEK293 cells - 40 hour (AID 1224871); note: nearly all actives have a fitted effect of over 45% in size; note: potency is the fitted concentration of half-maximal effect
In short: (§1)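 Read-out: fluorescence of a cell-impermeant cyanine dye staining DNA of dead cells, proportional to cytotoxicity. HEK293, 600 cells/well with reagent, compound (23 nL DMSO) added after 5 h; reads at 0, 8, 16, 24, 32, 40 h.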

[2] = qHTS RealTime-Glo MT Cell Viability Assay in HEK293 cells - 16 hour (AID 1224872); note: potency is the fitted concentration of half-maximal effect; nearly all actives have a fitted effect of over 50% in size
In short: (§2)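 HEK293 cells were seeded at 600 cells/well together with NanoLuc luciferase and cell-permeant prosubstrate, preincubated 5 h at 37 C/5% CO2, then given compound in DMSO by pintool. Luminescence from viable-cell prosubstrate reduction was read repeatedly over 40 h.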

[3] = qHTS RealTime-Glo MT Cell Viability Assay in HEK293 cells - 40 hour (AID 1224874); conditions: RealTime-Glo luminescence; max response: active compounds read low; note: potency is the fitted concentration of half-maximal effect; nearly all actives have a fitted effect of over 50% in size
In short: (§3)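 Luminescence readout at each listed time point; HEK293, 600 cells/well, RealTime-Glo MT reagent added with cells; compounds pinned (23 nL in DMSO) after 5 h at 37 C; continuous culture at 37 C.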

[4] = A CellTox Green Cytotoxicity Assay to monitor cytotoxicity in HEK293 cells - 24 hour (AID 1224875); note: nearly all actives have a fitted effect of over 45% in size; note: potency is the fitted concentration of half-maximal effect
In short: as §1

[5] = A CellTox Green Cytotoxicity Assay to monitor cytotoxicity in HepG2 cells - 16 hour (AID 1224876); note: nearly all actives have a fitted effect of over 45% in size; note: potency is the fitted concentration of half-maximal effect
In short: (§4)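 HepG2, 600 cells/well premixed w/ CellTox Green; 5 h settle, 37 C/5% CO2; pintool cpd add (DMSO); 37 C, 40 h; fluorescence read at 0, 8, 16, 24, 32, 40 h.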

[6] = qHTS RealTime-Glo MT Cell Viability Assay in HepG2 cells - 32 hour (AID 1224877); note: nearly all actives have a fitted effect of over 55% in size; note: potency is the fitted concentration of half-maximal effect
In short: (§5)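 HepG2 cells were seeded at 600 cells/well together with NanoLuc luciferase and a cell-permeant prosubstrate, preincubated 5 h at 37 C/5% CO2, then pin-dosed with compounds in DMSO. Nonlytic luminescence from viable cells was read at each time point.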

[7] = A CellTox Green Cytotoxicity Assay to monitor cytotoxicity in HepG2 cells - 24 hour (AID 1224878); note: potency is the fitted concentration of half-maximal effect; nearly all actives have a fitted effect of over 45% in size
In short: as §4

[8] = A CellTox Green Cytotoxicity Assay to monitor cytotoxicity in HepG2 cells - 40 hour (AID 1224879); note: potency is the fitted concentration of half-maximal effect; nearly all actives have a fitted effect of over 40% in size
In short: as §4

[9] = qHTS RealTime-Glo MT Cell Viability Assay in HEK293 cells - 0 hour (AID 1224880)
In short: as §3

[10] = A CellTox Green Cytotoxicity Assay to monitor cytotoxicity in HEK293 cells - 32 hour (AID 1224881); note: nearly all actives have a fitted effect of over 40% in size; note: potency is the fitted concentration of half-maximal effect
In short: as §1

[11] = A CellTox Green Cytotoxicity Assay to monitor cytotoxicity in HepG2 cells - 0 hour (AID 1224882); note: nearly all actives have a fitted effect of over 35% in size; note: potency is the fitted concentration of half-maximal effect
In short: as §4

[12] = A CellTox Green Cytotoxicity Assay to monitor cytotoxicity in HepG2 cells - 32 hour (AID 1224883); note: potency is the fitted concentration of half-maximal effect; nearly all actives have a fitted effect of over 50% in size
In short: as §4

[13] = qHTS RealTime-Glo MT Cell Viability Assay in HEK293 cells - 24 hour (AID 1224886); note: potency is the fitted concentration of half-maximal effect; nearly all actives have a fitted effect of over 50% in size
In short: as §2

[14] = qHTS RealTime-Glo MT Cell Viability Assay in HEK293 cells - 8 hour (AID 1224887); note: nearly all actives have a fitted effect of over 50% in size; note: potency is the fitted concentration of half-maximal effect
In short: as §3

[15] = A CellTox Green Cytotoxicity Assay to monitor cytotoxicity in HEK293 cells - 16 hour (AID 1224888); note: nearly all actives have a fitted effect of over 35% in size; note: potency is the fitted concentration of half-maximal effect
In short: as §1

[16] = qHTS RealTime-Glo MT Cell Viability Assay in HepG2 cells - 0 hour (AID 1224889); note: nearly all actives have a fitted effect of over 50% in size
In short: as §5

[17] = A CellTox Green Cytotoxicity Assay to monitor cytotoxicity in HepG2 cells - 8 hour (AID 1224890); note: nearly all actives have a fitted effect of over 45% in size; note: potency is the fitted concentration of half-maximal effect
In short: as §4

[18] = A CellTox Green Cytotoxicity Assay to monitor cytotoxicity in HEK293 cells - 8 hour (AID 1224884); note: nearly all actives have a fitted effect of over 35% in size; note: potency is the fitted concentration of half-maximal effect
In short: as §1

[19] = qHTS RealTime-Glo MT Cell Viability Assay in HepG2 cells - 16 hour (AID 1224885); note: nearly all actives have a fitted effect of over 50% in size; note: potency is the fitted concentration of half-maximal effect
In short: as §5

[20] = qHTS RealTime-Glo MT Cell Viability Assay in HepG2 cells - 8 hour (AID 1224873); note: nearly all actives have a fitted effect of over 55% in size; note: potency is the fitted concentration of half-maximal effect
In short: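 HepG2 cells (600/well) mixed with RealTime-Glo MT reagent, settled 5 h at 37 C/5% CO2 before compound addition. Nonlytic NanoLuc luminescence from viable-cell prosubstrate reduction read repeatedly during 40 h treatment at 37 C.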

SMILES | Potency [1] | Potency [2] | Potency [3] | Potency [4] | Potency [5] | Potency [6] | Potency [7] | Potency [8] | Potency [9] | Potency [10] | Potency [11] | Potency [12] | Potency [13] | Potency [14] | Potency [15] | Potency [16] | Potency [17] | Potency [18] | Potency [19] | Potency [20]
CCN(CC)CCCC(C)Nc1c2ccc(Cl)cc2nc2ccc(OC)cc12 (stereo not given) | 6.01 µM (active) | 4.25 µM (active) | 3.01 µM (active) | 10.7 µM (active) | 16.9 µM (active) | 6.01 µM (active) | 9.52 µM (active) | 6.01 µM (active) | inactive | 7.56 µM (active) | 21.3 µM (active) | 6.74 µM (active) | 4.25 µM (active) | 5.35 µM (active) | 23.9 µM (active) | inactive | 16.9 µM (active) |  |  | 
CCCCCCCCCCCCCCCCCC[N+](C)(C)C | 21.9 µM (active) | 24.6 µM (active) | 7.79 µM (active) | 39 µM (active) |  |  |  | 49.1 µM (active) | inactive | 21.9 µM (active) | inactive |  | 19.6 µM (active) | 49.1 µM (active) | 49.1 µM (active) | inactive |  | 39 µM (active) |  | 
CCCCCCCCCOC(=O)c1ccc(O)cc1 | 38.3 µM (active) | 43 µM (active) | 38.3 µM (active) | 38.3 µM (active) | 48.3 µM (active) | inactive | 48.3 µM (active) | 48.3 µM (active) | inactive | 38.3 µM (active) | inactive |  | 38.3 µM (active) | 38.3 µM (active) | 38.3 µM (active) | inactive | inactive |  |  | 
CC(C)(C)NC(=O)[C@@H]1C[C@@H]2CCCC[C@@H]2CN1C[C@@H](O)[C@H](Cc1ccccc1)NC(=O)[C@H](CC(N)=O)NC(=O)c1ccc2ccccc2n1 | 55.7 µM (active) | 24.9 µM (active) | 17.6 µM (active) |  |  |  | 55.7 µM (active) | 49.6 µM (active) | inactive |  | inactive | 55.7 µM (active) | 19.7 µM (active) | 19.7 µM (active) | inactive | inactive | inactive |  | 55.7 µM (active) | 
Cc1cc2c(cc1C(F)(F)F)N(C(=O)Nc1ccc(Oc3cccnc3C)nc1)CC2 | inactive |  | 5.58 µM (active) | inactive | inactive |  |  |  | inactive | inactive | inactive |  |  | inactive | inactive | inactive | inactive | inactive | inactive | inactive
CCc1cc(Cc2cc(CC)cc(C(C)(C)C)c2O)c(O)c(C(C)(C)C)c1 | 54.9 µM (active) | 13.8 µM (active) |  |  |  | 49 µM (active) |  |  | inactive |  | inactive |  | 15.5 µM (active) | 13.8 µM (active) |  | inactive |  |  | 49 µM (active) | 49 µM (active)
CC/C(=C(\c1ccc(O)cc1)c1ccc(OCCN(C)C)cc1)c1ccccc1 | 43.8 µM (active) | 24.6 µM (active) |  | 49.1 µM (active) |  | 61.8 µM (active) | 55.1 µM (active) | 55.1 µM (active) | inactive | 43.8 µM (active) | inactive | 49.1 µM (active) |  | 27.6 µM (active) | 55.1 µM (active) | inactive |  |  | 61.8 µM (active) | 
C=CC(=O)OCCn1c(=O)n(CCOC(=O)C=C)c(=O)n(CCOC(=O)C=C)c1=O | 21.9 µM (active) | 11 µM (active) | 11 µM (active) | 49 µM (active) | 49 µM (active) | 24.5 µM (active) | 49 µM (active) | 21.9 µM (active) |  | 34.7 µM (active) | inactive | 43.6 µM (active) |  | inactive | inactive | inactive | inactive | inactive | 15.5 µM (active) | 
